Laboratory results as given in PubChem BioAssay AID1903 (Southern Research Specialized Biocontainment Screening …, 2009).
Among all 310,000 compounds or so, about 1,200 (0.39%) were called active. How the calls were made is not given here. A selection follows. Measured potencies and affinities stand elsewhere.

Target: Large T antigen (Simian virus 40) (UniProt P03070)
Assay: SV40 large T antigen inhibitors, biochemical (AID 1903)
Details: SV40 large T antigen ATPase/helicase inhibition assay; at 20 µM; active compounds read high

Large T antigen (Simian virus 40), sequence (P03070 whole entry, looked up): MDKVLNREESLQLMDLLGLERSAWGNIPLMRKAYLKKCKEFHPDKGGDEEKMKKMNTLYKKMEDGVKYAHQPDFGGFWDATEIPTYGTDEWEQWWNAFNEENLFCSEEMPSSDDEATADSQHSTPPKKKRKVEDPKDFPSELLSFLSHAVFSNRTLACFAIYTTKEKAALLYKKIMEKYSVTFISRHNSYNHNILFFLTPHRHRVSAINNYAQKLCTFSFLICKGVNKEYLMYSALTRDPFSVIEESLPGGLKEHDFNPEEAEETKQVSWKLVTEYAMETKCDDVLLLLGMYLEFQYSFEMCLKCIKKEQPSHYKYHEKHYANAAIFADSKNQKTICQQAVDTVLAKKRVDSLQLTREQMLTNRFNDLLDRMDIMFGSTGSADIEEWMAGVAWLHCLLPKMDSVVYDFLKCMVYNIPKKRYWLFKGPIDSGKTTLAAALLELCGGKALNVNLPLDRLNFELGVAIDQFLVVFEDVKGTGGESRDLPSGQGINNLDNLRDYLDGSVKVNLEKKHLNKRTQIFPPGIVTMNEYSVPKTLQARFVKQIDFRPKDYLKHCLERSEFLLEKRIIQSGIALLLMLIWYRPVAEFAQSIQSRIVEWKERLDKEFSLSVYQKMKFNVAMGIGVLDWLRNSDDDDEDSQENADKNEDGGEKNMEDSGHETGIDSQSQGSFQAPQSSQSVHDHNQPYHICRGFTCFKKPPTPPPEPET

inhibition, inactive:
Cc1ccc(SCC(=O)Nc2ccc3c(c2)C(=O)N(C)C3=O)cc1 3.52%
CCN(c1ccc(NC(=O)COC(=O)CCC(=O)c2ccc(F)cc2)cc1)C(C)C 23.7%
O=C(CN1CCN(c2ccc(Cl)cc2)CC1)Nc1ccc(F)cc1 5.08%
CC(C)c1ccc(NC(=O)Cn2ncn3c(cc4ccccc43)c2=O)cc1 5.59%
CCN(CC)c1ccc(NC(=O)COC(=O)CCC(=O)c2ccc(F)cc2)cc1 26.6%
CCN(CC)c1ccc(NC(=O)CN2CCN(c3ccc(F)cc3)CC2)cc1 22.8%
CCN1CCN(CC(=O)Nc2ccc(N(C)C)cc2)CC1 15.6%
CC(C)(C)NC(=O)CN1CCC(O)(c2ccccc2)CC1 -0.59%
CCc1ccc(NC(=O)Cn2ncn3c(cc4ccccc43)c2=O)cc1 8.68%
O=C(NCCCN1CCOCC1)c1cccc(NC(=O)c2ccccc2)c1 8.5%
Cc1cc(C)n(Cc2ccc(NC(=O)c3c([N+](=O)[O-])c(C)nn3C)cc2)n1 21.7%
Cn1ccnc1/C(=N\NC(=O)c1ccccc1)c1cccc([N+](=O)[O-])c1 17.9%
Cc1nc2nc(C)c(CCC(=O)O)c(C)n2n1 8.37%
CCCCC(CC)C(=O)Nc1ccc(C)c(O)c1 (centres undefined) 1.23%
CCOc1ccc(S(=O)(=O)n2cnc3ccccc32)cc1 12.2%
CCCc1cc2c(=O)n(NC(=O)c3nn(C)cc3[N+](=O)[O-])c(C)nc2s1 15.2%
CCCCOP(=O)(c1ccc(N(C)C)cc1)C(O)c1cccnc1 (centres undefined) 7.96%
Cc1ccc(C(=O)NCc2ccncc2)cc1S(=O)(=O)Nc1cccc(C)c1C 2.57%
O=C(COC(=O)Cn1nnc2ccccc21)Nc1ccccc1Br 7.03%
COc1ccc(NC(=O)COC(=O)Cn2nnc3ccccc32)cc1 12.6%
O=C(NC1CCCC1)C1CCCN(S(=O)(=O)c2cnc[nH]2)C1 (centres undefined) 5.21%
CCOC(=O)c1ccc(NC2c3ccccc3C(=O)N2c2ccccn2)cc1 (centres undefined) 0.465%
Cc1ccccc1NC(=O)CC1SC(=O)N(c2ccccc2)C1=O (centres undefined) 14%
O=C(CC1SC(=O)N(c2ccccc2)C1=O)Nc1ccccc1 (centres undefined) 38.4%
CO/N=C/C(=N\Nc1cc(OC)cc(OC)c1)C(=O)c1ccccc1 9.31%
CCn1cnc2cc(NCc3ccc(C)cc3)ccc21 35.2%
CN(C)c1ccc(CNc2ccc3c(c2)ncn3C(C)(C)C)cc1 37.9%
Cc1ccc(CNc2ccc3c(c2)ncn3C(C)(C)C)cc1 21.9%
CCc1ccc(CNc2ccc3c(c2)ncn3C)cc1 22.1%
CCc1ccc(CNc2ccc3c(c2)ncn3CC)cc1 24.4%
CCN(CC)c1ccc(CNc2ccc3c(c2)ncn3CC)cc1 32.3%
Cc1nc2cc(-c3sccc3-n3cccc3)nn2c(C)c1C 5.6%
Cc1ccc(NS(=O)(=O)c2ccc(CCC(=O)NCc3cccnc3)cc2)cc1 7.61%
COC(=O)c1ccc(COc2cccc3c2CCN(Cc2ccccc2)C3=O)o1 4.93%
Brc1ccc2[nH]c3c(NCc4ccccn4)ncnc3c2c1 4.68%
O=C(Nc1ccccc1)N(Cc1ccccc1)C1=NCCS1 5.16%
O=C(O)COc1ccccc1/C=N/NC(=O)CN1CCN(Cc2ccccc2Cl)CC1 2.27%
CCOC(=O)c1c(NC(=O)/C=C\C(=O)O)sc(C)c1-c1ccccc1 12.2%
CCOC(=O)c1c(NC(=O)/C=C/C(=O)O)sc(C)c1-c1ccc(Cl)cc1 47.5%
O=C(Nc1c(-c2ccccc2)nc2ccccn12)c1ccco1 19.3%
OCCNc1nc(Cl)nc(NCc2ccco2)n1 3.58%
CCOC(=O)CNc1c(-c2ccc(OC)cc2)nc2ccc(Cl)cn12 19.4%
CCOC(=O)CNc1c(-c2ccc(Cl)cc2)nc2cnccn12 14.1%
CC(C)c1ccc(Nc2nc(Cl)nc(NCc3ccco3)n2)cc1 23.9%
COCCNc1c(-c2ccc(O)cc2)nc2ccc(Cl)cn12 25.7%
CCOC(=O)CNc1c(-c2ccccc2)nc2ccc(Cl)cn12 13.6%
Cc1ccc2[nH]c(=O)c(-c3nc4ccccn4c3NCc3ccco3)cc2c1 26%
Cc1ccc(CCNC(=O)C2CCCN(S(=O)(=O)c3cccc4nsnc34)C2)cc1 (centres undefined) 4.61%
CN(C)/C=C/C(=O)c1ccc(Cl)c([N+](=O)[O-])c1 11.3%
Cc1ccc(-n2nnnc2SCC(=O)Nc2ccc(N3CCN(C)CC3)cc2)c(C)c1 17.6%
COc1ccc2[nH]cc(C(=O)CN3CCCCC3)c2c1 20.3%
O=C(NCCC1=CCCCC1)Nc1ccc2nsnc2c1 -1.37%
Cn1c(N)c(C(=O)COC(=O)c2ccc(S(=O)(=O)N3CCCCC3)cc2)c(=O)n(C)c1=O 2.82%
CCc1noc(C)c1C(=O)Nc1nnc(C2CCCCC2)s1 16%
COC(=O)c1c([N+](=O)[O-])c(OC)c(OC)c(OC)c1[N+](=O)[O-] 2.68%
COC(=O)[C@H](CCSC)NS(=O)(=O)c1ccccc1Br 24.3%
Cc1cccc(NC(=O)c2ccc(NC(=O)CC3SC(N4CCCC4)=NC3=O)cc2)n1 (centres undefined) 12.5%
CC1CCCN(S(=O)(=O)c2ccc(CN3C(=O)c4cccnc4C3=O)cc2)C1 (centres undefined) 9.07%
O=C1NN(c2ccc(F)cc2)C(=O)/C1=C\C=C\c1ccco1 19.7%
CC(C)CN1C(=O)/C(=C/c2ccco2)NC1=S 19.9%
CCN1C(=O)/C(=C\c2ccco2)C(C(=O)OC)=C1C 8.18%
CCc1ccc(N2NC(=O)/C(=C/C=C/c3ccco3)C2=O)cc1 22.1%
Cc1cccc(N=C2NC(=O)/C(=C/C=C/c3ccco3)S2)c1C 5.68%
CCCCn1c(N)c(N(CC)C(=O)/C=C/c2ccco2)c(=O)[nH]c1=O 5.15%
